Results published in ChEMBL document CHEMBL3988442, “University of Dundee, Small-Polar-MMV Screening Library” (2021).
For part of these data: Measured potencies and affinities stand elsewhere.

How the values were obtained:
Design in all cases: scale not given: direction of the effect not stated beside the values
[1] = molecular target: Protein translocase subunit SecA (Escherichia coli (strain K12)) (UniProt P10408); assay: Assay to Identify E. coli SecA ATPase Inhibitors; format: functional; details: 30 µM
Sequence of Protein translocase subunit SecA (Escherichia coli (strain K12)) (P10408 whole entry): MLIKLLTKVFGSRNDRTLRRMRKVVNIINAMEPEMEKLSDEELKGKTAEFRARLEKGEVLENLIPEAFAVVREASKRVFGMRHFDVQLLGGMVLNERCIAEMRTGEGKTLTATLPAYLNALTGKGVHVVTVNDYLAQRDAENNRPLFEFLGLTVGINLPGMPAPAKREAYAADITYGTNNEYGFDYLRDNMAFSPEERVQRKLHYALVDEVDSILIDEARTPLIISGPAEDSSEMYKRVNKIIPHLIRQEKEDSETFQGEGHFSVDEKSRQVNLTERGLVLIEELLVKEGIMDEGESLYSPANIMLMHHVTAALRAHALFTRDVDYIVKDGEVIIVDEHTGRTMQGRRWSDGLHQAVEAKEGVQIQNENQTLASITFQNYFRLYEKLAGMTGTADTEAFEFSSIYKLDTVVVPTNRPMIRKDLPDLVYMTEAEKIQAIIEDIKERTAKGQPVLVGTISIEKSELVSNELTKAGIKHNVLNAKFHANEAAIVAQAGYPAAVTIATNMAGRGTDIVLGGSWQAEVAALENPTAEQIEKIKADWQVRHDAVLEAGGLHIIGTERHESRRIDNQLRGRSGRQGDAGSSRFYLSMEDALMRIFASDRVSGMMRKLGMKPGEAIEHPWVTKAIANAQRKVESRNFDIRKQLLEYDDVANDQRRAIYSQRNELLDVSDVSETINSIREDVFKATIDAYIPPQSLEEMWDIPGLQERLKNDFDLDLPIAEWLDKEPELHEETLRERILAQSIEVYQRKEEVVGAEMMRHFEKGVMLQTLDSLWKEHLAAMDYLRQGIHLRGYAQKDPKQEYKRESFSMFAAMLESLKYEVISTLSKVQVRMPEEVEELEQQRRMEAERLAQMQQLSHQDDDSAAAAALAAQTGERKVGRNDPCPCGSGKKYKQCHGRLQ

[2] = molecular target: T1, Ubiquitin-activating enzyme e1, putative (Leishmania donovani (strain BPK282A1)) (UniProt E9BSI1); assay: Leishmania donovani Ubiquitin Activating Enzyme (LdE1); format: functional; details: 30 µM
T1 sequence (whole entry): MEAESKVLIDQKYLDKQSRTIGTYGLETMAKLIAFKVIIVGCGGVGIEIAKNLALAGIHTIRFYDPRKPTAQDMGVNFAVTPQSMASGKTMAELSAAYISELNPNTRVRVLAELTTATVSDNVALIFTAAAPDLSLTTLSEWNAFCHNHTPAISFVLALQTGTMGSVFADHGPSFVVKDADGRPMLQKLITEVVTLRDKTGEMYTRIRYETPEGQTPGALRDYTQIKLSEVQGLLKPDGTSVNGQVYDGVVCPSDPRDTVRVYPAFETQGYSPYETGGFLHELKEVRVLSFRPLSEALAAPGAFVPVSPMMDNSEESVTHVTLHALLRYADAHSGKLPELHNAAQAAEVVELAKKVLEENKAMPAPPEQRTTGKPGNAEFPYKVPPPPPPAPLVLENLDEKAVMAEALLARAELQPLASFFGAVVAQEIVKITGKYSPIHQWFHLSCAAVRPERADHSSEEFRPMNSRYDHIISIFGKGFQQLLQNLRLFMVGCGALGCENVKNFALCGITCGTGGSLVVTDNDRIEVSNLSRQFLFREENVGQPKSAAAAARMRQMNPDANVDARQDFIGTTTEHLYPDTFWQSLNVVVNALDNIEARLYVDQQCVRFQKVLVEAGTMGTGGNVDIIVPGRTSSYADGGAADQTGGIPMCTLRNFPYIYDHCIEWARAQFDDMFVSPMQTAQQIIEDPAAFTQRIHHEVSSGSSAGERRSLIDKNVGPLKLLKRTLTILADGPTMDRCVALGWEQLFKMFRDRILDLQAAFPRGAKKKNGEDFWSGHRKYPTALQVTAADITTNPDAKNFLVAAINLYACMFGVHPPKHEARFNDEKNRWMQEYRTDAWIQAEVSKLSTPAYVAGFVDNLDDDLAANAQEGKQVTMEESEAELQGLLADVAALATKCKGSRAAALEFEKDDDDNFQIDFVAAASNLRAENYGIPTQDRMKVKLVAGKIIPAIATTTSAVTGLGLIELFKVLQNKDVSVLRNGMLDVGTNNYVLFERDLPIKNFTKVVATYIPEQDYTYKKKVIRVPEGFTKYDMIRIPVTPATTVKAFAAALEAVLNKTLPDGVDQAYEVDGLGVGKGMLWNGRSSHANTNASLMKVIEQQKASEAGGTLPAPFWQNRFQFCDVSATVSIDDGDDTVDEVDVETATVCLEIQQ

[3] = molecular target: Sialic acid-binding Ig-like lectin 9 (Homo sapiens) (UniProt Q9Y336); assay: Hs-Siglec9 ALPHAscreen SOP 20170721; details: 10 µM
Sequence of Sialic acid-binding Ig-like lectin 9 (Homo sapiens) (Q9Y336 whole entry): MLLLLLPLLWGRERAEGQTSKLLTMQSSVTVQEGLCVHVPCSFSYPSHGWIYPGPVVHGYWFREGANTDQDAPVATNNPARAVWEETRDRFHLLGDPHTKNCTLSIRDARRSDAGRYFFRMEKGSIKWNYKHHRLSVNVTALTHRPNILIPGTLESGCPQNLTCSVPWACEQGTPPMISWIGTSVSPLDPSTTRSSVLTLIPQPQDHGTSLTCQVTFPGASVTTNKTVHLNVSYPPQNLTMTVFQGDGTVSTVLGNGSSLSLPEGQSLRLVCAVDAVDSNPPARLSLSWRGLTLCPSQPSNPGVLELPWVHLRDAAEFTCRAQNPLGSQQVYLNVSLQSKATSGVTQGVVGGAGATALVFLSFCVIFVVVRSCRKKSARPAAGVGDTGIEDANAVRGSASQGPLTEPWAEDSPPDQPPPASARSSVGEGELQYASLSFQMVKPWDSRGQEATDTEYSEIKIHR

Trypanosoma cruzi = assay: Trypanosoma cruzi phosphomannomutase and mannose-1-phosphate guanylyltransferase assay; format: functional; details: 10 µM
[4] = molecular target: T2, Arginase-2, mitochondrial (Homo sapiens) (UniProt P78540); assay: in vitro enzyme assay to detect the production of urea directly proportional to the activity of Arginase II; format: functional; details: 33.3 µM; further: in the data most compounds retested in dose-response had high values
T2 sequence (whole entry): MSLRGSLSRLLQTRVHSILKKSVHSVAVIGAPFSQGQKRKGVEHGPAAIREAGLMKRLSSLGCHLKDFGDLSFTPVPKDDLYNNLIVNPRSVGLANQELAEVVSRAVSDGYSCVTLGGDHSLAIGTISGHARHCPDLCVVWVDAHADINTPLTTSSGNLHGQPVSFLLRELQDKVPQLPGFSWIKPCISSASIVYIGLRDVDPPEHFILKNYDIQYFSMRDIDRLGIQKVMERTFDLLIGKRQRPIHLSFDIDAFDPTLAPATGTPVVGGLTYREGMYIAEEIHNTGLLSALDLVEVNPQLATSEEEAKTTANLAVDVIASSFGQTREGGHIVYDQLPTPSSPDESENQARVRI

[5] = molecular target: T3, Proteasome subunit beta (Trypanosoma cruzi) (UniProt O96673); assay: Trypanosoma cruzi proteasome chymotrypsin-like activity (TcProtChymo) assay.; further: in the data most compounds retested in dose-response had high values; format: functional; details: 9.37 µM
T3 sequence (whole entry): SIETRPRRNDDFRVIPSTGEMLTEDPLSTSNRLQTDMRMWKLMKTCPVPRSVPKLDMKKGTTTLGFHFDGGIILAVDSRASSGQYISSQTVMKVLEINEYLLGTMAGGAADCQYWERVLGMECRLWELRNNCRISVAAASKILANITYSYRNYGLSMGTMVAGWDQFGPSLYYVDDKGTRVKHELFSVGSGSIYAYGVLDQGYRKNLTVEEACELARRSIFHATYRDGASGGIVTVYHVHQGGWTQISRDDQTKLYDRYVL

Homo sapiens = organism: Homo sapiens; assay: To identify inhibition of the IFN signalling (Jak-Stat) pathway via expression of an eGFP reporter gene under the control of an IFN-stimulated response element (ISRE) containing MxA promoter.; format: functional; details: 30 µM
[6] = molecular target: T4, Tyrosyl-tRNA synthetase, putative (Trypanosoma cruzi (strain CL Brener)) (UniProt Q4DSP6); assay: Trypanosoma cruzi tyrosyl tRNA synthetase (TcYRS) _High Tyrosine SOP; format: functional; details: 30 µM; further: in the data most compounds retested in dose-response had high values
T4 sequence (whole entry): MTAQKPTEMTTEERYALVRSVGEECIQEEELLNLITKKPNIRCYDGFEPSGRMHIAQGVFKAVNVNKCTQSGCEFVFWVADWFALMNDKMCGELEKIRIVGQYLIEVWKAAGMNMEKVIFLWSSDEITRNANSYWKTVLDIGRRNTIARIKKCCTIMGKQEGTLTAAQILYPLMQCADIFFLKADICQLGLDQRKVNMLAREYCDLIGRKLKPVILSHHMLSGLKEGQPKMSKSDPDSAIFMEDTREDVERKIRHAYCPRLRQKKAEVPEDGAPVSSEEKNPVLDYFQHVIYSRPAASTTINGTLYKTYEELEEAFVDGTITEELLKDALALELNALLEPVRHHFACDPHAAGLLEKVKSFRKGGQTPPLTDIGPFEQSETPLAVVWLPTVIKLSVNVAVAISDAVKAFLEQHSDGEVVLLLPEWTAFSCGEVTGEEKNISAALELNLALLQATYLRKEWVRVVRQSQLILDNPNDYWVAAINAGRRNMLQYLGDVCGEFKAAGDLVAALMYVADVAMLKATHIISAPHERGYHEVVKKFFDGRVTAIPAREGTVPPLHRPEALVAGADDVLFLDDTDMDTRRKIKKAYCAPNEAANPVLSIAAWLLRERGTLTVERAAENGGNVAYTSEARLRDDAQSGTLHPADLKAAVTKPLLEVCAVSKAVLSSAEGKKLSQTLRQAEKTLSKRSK

[7] = molecular target: T4, Tyrosyl-tRNA synthetase, putative (Trypanosoma cruzi (strain CL Brener)); assay: Trypanosoma cruzi tyrosyl tRNA synthetase (TcYRS) SOP; format: functional; details: 30 µM
[8] = molecular target: Chromo domain-containing protein 1 (Saccharomyces cerevisiae (strain ATCC 204508 / S288c) (Baker's yeast)) (UniProt P32657); assay: ScCHD-1 Enzyme Inhibition Assay; format: functional; details: 30 µM; further: in the data most compounds retested in dose-response had high values
Sequence of Chromo domain-containing protein 1 (Saccharomyces cerevisiae (strain ATCC 204508 / S288c) (Baker's yeast)) (P32657 whole entry, the tested form may be a part): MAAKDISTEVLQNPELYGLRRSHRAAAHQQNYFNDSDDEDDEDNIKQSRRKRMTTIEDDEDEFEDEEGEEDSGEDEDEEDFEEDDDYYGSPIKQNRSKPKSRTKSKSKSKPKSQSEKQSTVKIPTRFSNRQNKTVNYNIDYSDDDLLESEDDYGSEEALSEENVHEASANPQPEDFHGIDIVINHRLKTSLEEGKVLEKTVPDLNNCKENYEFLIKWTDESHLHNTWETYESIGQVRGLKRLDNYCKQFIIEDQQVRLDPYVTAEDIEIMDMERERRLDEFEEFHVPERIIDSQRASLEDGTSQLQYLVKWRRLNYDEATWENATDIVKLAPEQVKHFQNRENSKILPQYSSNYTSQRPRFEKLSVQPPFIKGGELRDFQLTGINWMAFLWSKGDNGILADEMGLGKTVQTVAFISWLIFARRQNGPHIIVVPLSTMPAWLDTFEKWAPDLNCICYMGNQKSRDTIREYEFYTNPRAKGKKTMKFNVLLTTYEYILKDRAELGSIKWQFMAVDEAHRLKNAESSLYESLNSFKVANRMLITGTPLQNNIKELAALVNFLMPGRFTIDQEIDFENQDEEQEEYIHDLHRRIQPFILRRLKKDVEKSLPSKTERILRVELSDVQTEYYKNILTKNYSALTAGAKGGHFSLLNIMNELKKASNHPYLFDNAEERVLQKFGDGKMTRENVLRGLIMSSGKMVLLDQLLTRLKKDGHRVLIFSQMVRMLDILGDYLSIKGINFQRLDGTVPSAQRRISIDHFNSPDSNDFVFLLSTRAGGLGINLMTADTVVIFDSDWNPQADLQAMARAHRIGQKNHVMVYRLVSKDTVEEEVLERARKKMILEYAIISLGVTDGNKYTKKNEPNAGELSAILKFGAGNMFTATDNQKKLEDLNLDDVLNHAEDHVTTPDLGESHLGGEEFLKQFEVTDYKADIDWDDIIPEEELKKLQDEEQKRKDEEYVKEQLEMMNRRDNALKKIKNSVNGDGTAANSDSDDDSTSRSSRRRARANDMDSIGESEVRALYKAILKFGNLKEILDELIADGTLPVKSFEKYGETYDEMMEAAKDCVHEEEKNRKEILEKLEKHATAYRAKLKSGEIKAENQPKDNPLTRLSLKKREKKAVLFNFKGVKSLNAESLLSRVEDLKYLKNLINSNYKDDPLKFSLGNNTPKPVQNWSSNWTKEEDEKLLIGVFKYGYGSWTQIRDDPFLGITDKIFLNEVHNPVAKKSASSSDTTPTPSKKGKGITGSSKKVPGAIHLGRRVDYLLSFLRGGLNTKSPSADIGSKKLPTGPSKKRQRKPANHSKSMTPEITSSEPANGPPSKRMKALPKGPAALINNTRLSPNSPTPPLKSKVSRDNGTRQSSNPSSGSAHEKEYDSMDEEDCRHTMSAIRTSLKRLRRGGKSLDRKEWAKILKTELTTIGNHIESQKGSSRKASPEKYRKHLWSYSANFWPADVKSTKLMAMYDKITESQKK

SMILES | Percent Effect [1] [%] | Percent Effect [2] [%] | Percent Effect [3] [%] | Percent Effect (Trypanosoma cruzi) [%] | Percent Effect [4] [%] | Percent Effect [5] [%] | Percent Effect (Homo sapiens) [%] | Percent Effect [6] [%] | Percent Effect [7] [%] | Percent Effect [8] [%]
Nc1nccc(-c2c[nH]nc2C2CCCCC2)n1 | 1.44 | 10.7 | -1.99 | -6.83 | 3.1 | 17.9 | 99.6 | 1.58 | 0 | -6.8
CC(=O)NCCC(=O)NCc1cccnc1-n1cnc2ccccc21 | 0.292 | 0 | 2.93 | 6.69 | 12.2 | 1.71 | -5.79 | -0.532 | 2.44 | 98.3
CCc1nccn1-c1cncc(C2CCCN2Cc2ccc(F)cc2)n1 (stereo not given) | -7.77 | 4 | 1.71 | 1.97 | 0.443 | -0.328 | 35.7 | 4.23 | 5 | -27.1
CC(C)n1ccnc1CN1CCCN(C(=O)c2nccnc2N)CC1 | -0.38 | 7.69 | -9.32 | 1.97 | 0 | 18.3 | 1.4 | 9.09 | 22.9 | -3.56
Cc1ncoc1C(=O)N1CCn2c(COCC3CC3)cnc2C1C (stereo not given) | -6.41 | 9.09 | -3.19 | 0.487 | -0.81 | 10.2 | -4.92 | 7.89 | 12.8 | -2.4
O=C(NCc1cc[nH]n1)NCC(O)c1ccc(F)cc1F (stereo not given) | -0.475 | 8 | -0.795 | -4.82 | -0.444 | 7.38 | -4.21 | 5.79 | 10.3 | -7.37
Cn1ccc(CN2CCC(NC(=O)NC3CCCCC3)CC2)cc1=O | -2.35 | 10.3 | 10.4 | -2.16 | 6.15 | -1.28 | 27.9 | 4.31 | 10.8 | -1.97
CC(=O)N1[C@@H](C(=O)NCC2CC2)C[C@@H]2CN(Cc3ccco3)C[C@@H]21 | -0.254 | 22.1 | -5.46 | -0.938 | 3.2 | 12.1 | 9.99 | 3.87 | 7.5 | -7.56
O=C(NCCOc1ccc(Cl)cc1)N1CCS(=O)(=O)CC1 | -5.3 | 5.13 | -7.37 | 6.1 | -1.23 | 6.74 | 3.33 | -0.478 | 10.8 | -6.32
Cn1ccnc1CN1CCOCC(Cc2ccccn2)C1 (stereo not given) | -3.37 | 6.67 | 0.649 | -4.14 | 5.75 | 11.3 | 8.81 | 1.06 | 10 | -19.9
O=C(c1cc(Cl)c2c(c1)OCCO2)N1CCCC(n2cncn2)C1 (stereo not given) | -2.53 | -5.33 | 5.05 | 0.402 | 1.77 | 1.78 | 6.76 | -0.526 | 0 | 2.59
O=C(NCCC1=CCCCC1)C1CCCN(c2ccc3nncn3n2)C1 (stereo not given) | -2.76 | 8.11 | 3.56 | -0.291 | -9.44 | 13.5 | -5.74 | 3.72 | 12.2 | -1.71
